Test results: the supplement of paper PMC12636033
± gives the standard deviation of the averaged measurements. Whole data set: some 33,000 sequences, median “E-score (rank enrichment, -0.5 to 0.5)” near -0.0043, cut for the highest 2% near 0.24. What follows is part of a selection rich in the highest values, with near analogues and random picks from the rest.

System: 2Sp-muMax20 (muMax20 with two 2,6-bis(methyl)pyridine Cys staples)
Experiment: PBM 8-mer E-score (E-score (rank enrichment, -0.5 to 0.5)); higher = stronger preferential binding
Procedure: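 Protein binding microarray (universal PBM chip covering all 10-mers in fixed probe flanks) with chemically synthesized human Max(13-93) bHLH-LZ analogs (not full-length Max) bearing noncanonical residues (hArg, Tha, Aib, Nle at 65) and aromatic Cys staples. Read-out per 8-mer (and its reverse complement): E-score (rank-based enrichment, -0.5 to 0.5) and Z-score of median probe intensity.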

Row | Sequence | PBM 8-mer E-score
1 | GAAGTGTA | -0.0146 ± 0.06
2 | ACGTGATC | 0.17 ± 0.081
3 | GAAACGGC | -0.0635 ± 0.06
4 | ACATATCG | 0.115 ± 0.042
5 | ATAATTTG | 0.183 ± 0.083
6 | ACGTGAAA | 0.243 ± 0.025
7 | GTTAATGA | 0.181 ± 0.1
8 | CGCGTCTC | 0.157 ± 0.072
9 | ACATAATC | 0.109 ± 0.04
10 | CATATAAC | 0.228 ± 0.076
11 | ATATATAT | 0.116 ± 0.091
12 | ACCTTATG | 0.0929 ± 0.036
13 | ATGTACTG | 0.0436 ± 0.099
14 | ACATTATC | 0.159 ± 0.038
15 | ACGTGGCC | -0.048 ± 0.005
16 | AGCACATG | 0.263 ± 0.026
17 | AAGAATCA | 0.116 ± 0.04
18 | CTATTATA | 0.0957 ± 0.01
19 | AGTATATA | 0.273 ± 0.03
20 | CACTGACA | -0.147 ± 0.062
21 | AGCGTAAC | 0.041 ± 0.14
22 | CGCGTGTC | 0.139 ± 0.067
23 | ATATTGTC | 0.121 ± 0.03
24 | AATATTAT | 0.246 ± 0.036
25 | AACTACAC | 0.257 ± 0.011

Row | Sequence | PBM 8-mer E-score
26 | AAGTTATA | 0.0392 ± 0.07
27 | GAGCTTAC | 0.0525 ± 0.066
28 | CGGAATGA | -0.155 ± 0.06
29 | CACGCCCG | 0.0249 ± 0.038
30 | ATAACCAC | 0.243 ± 0.014
31 | ACGTCCAT | -0.0323 ± 0.032
32 | ACTTTATC | -0.0354 ± 0.037
33 | ACGGGGCT | -0.148 ± 0.019
34 | TACTAGTA | 0.25 ± 0.055
35 | CATGTTTA | 0.24 ± 0.056
36 | CTGGCGGC | -0.155 ± 0.055
37 | GATGAATA | 0.201 ± 0.093
38 | GAGCAGTA | 0.113 ± 0.0065
39 | GCGCGCAA | 0.184 ± 0.057
40 | ACACGTGG | 0.3868 ± 0.00064
41 | TATCTTGA | 0.123 ± 0.099
42 | GAGGTCCC | -0.243 ± 0.0028
43 | GATGCCCC | -0.0212 ± 0.099
44 | AACTCATG | 0.176 ± 0.077
45 | AGAGGGAG | 0.112 ± 0.027
46 | GCAATTGC | 0.242 ± 0.013
47 | CTGTATCA | -0.0346 ± 0.018
48 | TAACCTCA | -0.00886 ± 0.051
49 | GAAAGGCC | -0.146 ± 0.053
50 | ACTGAGGG | -0.0464 ± 0.034

Row | Sequence | PBM 8-mer E-score
51 | ACAAGTGT | -0.0219 ± 0.043
52 | AGCCCACC | -0.0175 ± 0.041
53 | CCAGCTTA | -0.129 ± 0.07
54 | ATGTAGAG | 0.0603 ± 0.063
55 | AACGAGCC | -0.0314 ± 0.029
56 | GGAGGGAA | -0.0234 ± 0.062
57 | CCATGTAC | -0.0575 ± 0.098
58 | AATGTTAC | 0.0165 ± 0.1
59 | AATCAGCT | 0.279 ± 0.013
60 | CCTTATTA | 0.28 ± 0.003
61 | ATACCAGA | 0.118 ± 0.019
62 | ACGTTGAA | 0.123 ± 0.036
63 | AAAAATTA | 0.116 ± 0.052
64 | ACAAGCAC | -0.115 ± 0.13
65 | CTTGCGCA | 0.266 ± 0.0099
66 | AACGCGTC | -0.0413 ± 0.045
67 | ATACTACA | 0.258 ± 0.033
68 | AACATGAG | 0.0341 ± 0.0065
69 | GAGGCCTA | -0.184 ± 0.066
70 | AAATATTG | 0.075 ± 0.0023
71 | CCCCGCCA | 0.246 ± 0.071
72 | ACATGTCC | 0.151 ± 0.033
73 | AGGATCAA | -0.0715 ± 0.043
74 | ATATATGA | 0.293 ± 0.049
75 | TACGTGGA | 0.0461 ± 0.0044

Row | Sequence | PBM 8-mer E-score
76 | ATCCCAAA | 0.0771 ± 0.056
77 | CTATACTA | 0.113 ± 0.12
78 | CAGTAGCG | -0.205 ± 0.045
79 | ATCACGAT | 0.00138 ± 0.12
80 | ACCCCTTC | 0.273 ± 0.015
81 | ACACCGAG | -0.219 ± 0.031
82 | CTCTTAGA | -0.116 ± 0.051
83 | CAAATGCA | 0.064 ± 0.011
84 | CCGCCCCA | 0.344 ± 0.054
85 | AACTATAC | 0.114 ± 0.06
86 | GACTTGTA | 0.124 ± 0.17
87 | TAGAATGA | 0.207 ± 0.064
88 | GCACGCGC | 0.331 ± 0.018
89 | GTACGTAA | 0.101 ± 0.075
90 | AGTATACC | 0.0537 ± 0.062
91 | CTAATGTA | 0.0902 ± 0.11
92 | GCACGTGC | 0.472 ± 0.0076
93 | ACGCCTTC | -0.0956 ± 0.053
94 | GGCGCACC | -0.281 ± 0.032
95 | AAGACCCA | 0.0969 ± 0.13
96 | TAGGGACA | -0.0107 ± 0.063
97 | GTAACACA | 0.183 ± 0.032
98 | GATTATAA | 0.154 ± 0.034
99 | ACGCGTGA | 0.25 ± 0.0042
100 | ACCACATA | 0.0521 ± 0.076

Row | Sequence | PBM 8-mer E-score
101 | CGGTGGAA | -0.19 ± 0.09
102 | CTTGCGCC | -0.148 ± 0.036
103 | CGTCCCAG | -0.132 ± 0.0026
104 | TCCCCCAA | -0.174 ± 0.034
105 | TGATATAA | 0.232 ± 0.064
106 | ATATTACA | 0.157 ± 0.058
107 | ATGGATGC | 0.0345 ± 0.13
108 | CTAACCAC | -0.0501 ± 0.043
109 | CAAGCGCA | 0.245 ± 0.058
110 | AAACAATG | 0.121 ± 0.021
111 | CACACCCG | -0.15 ± 0.012
112 | AATCATGA | 0.124 ± 0.13
113 | ATTATGTG | 0.19 ± 0.015
114 | AATCCCAC | 0.00653 ± 0.032
115 | CGCGAGGC | -0.0315 ± 0.0085
116 | CCGCGCGC | 0.13 ± 0.12
117 | ATTACAGG | 0.312 ± 0.042
118 | TACATGTA | 0.265 ± 0.051
119 | CTCATGTC | -0.0319 ± 0.027
120 | GACTCTAC | -0.0372 ± 0.069
121 | CAAGCTTA | -0.00639 ± 0.037
122 | ATAACTTA | 0.14 ± 0.043
123 | TCATCTAA | 0.00256 ± 0.03
124 | CAAGGAGA | -0.133 ± 0.073
125 | ATATTCTA | 0.244 ± 0.04

Row | Sequence | PBM 8-mer E-score
126 | CTCAGGTC | -0.298 ± 0.018
127 | GAATATAA | 0.215 ± 0.056
128 | ATTGTATA | 0.2422 ± 0.0019
129 | AATATTGG | 0.0895 ± 0.038
130 | CTATGGAG | 0.0519 ± 0.034
131 | AAATCCAA | 0.0276 ± 0.05
132 | TTACATAA | 0.259 ± 0.0094
133 | ATAGAATA | 0.171 ± 0.011
134 | CGGATAAC | -0.215 ± 0.003
135 | AGGTTCTA | -0.106 ± 0.0063
136 | CGTAATAG | 0.118 ± 0.1
137 | AGTTAATA | 0.138 ± 0.027
138 | TGACTACA | 0.0909 ± 0.018
139 | CATGTTAC | 0.256 ± 0.018
140 | AGTTCCCC | -0.0334 ± 0.025
141 | GCGAGGGA | 0.0348 ± 0.068
142 | ACACTTTG | 0.0709 ± 0.076
143 | AATATTAC | 0.294 ± 0.0036
144 | CTCAACTC | 0.0172 ± 0.017
145 | CAAGTGTG | 0.119 ± 0.073
146 | CATGTTAA | 0.191 ± 0.048
147 | ATCTACTA | 0.263 ± 0.086
148 | TATGAATA | 0.169 ± 0.078
149 | AATACTTA | 0.05682 ± 0.00026
150 | CATGAACA | -0.0306 ± 0.058

Row | Sequence | PBM 8-mer E-score
151 | AATTGATC | 0.0176 ± 0.058
152 | ATTACTAG | -0.00656 ± 0.053
153 | CCCCCAGC | -0.295 ± 0.034
154 | CTGTTTAC | 0.0257 ± 0.014
155 | AGGGTGGC | 0.0126 ± 0.068
156 | CTGTGATA | -0.0212 ± 0.031
157 | GGCGGACC | -0.233 ± 0.004
158 | GAGTCAAA | -0.0157 ± 0.11
159 | ACGCACGT | 0.277 ± 0.0066
160 | TGCATTAA | 0.285 ± 0.014
161 | ATTTTTAG | -0.0464 ± 0.14
162 | ATTTCAAA | 0.0933 ± 0.0025
163 | AAACTTAT | 0.203 ± 0.022
164 | CGGGTATA | 0.0393 ± 0.086
165 | ACAATTAT | 0.139 ± 0.091
166 | ATTGAAGG | -0.0238 ± 0.14
167 | ACGTGAAC | 0.0294 ± 0.091
168 | GGTAAACC | -0.203 ± 0.077
169 | CGCCTAGA | -0.246 ± 0.079
170 | AATTAAGA | 0.214 ± 0.0075
171 | CGCGTGAG | 0.219 ± 0.012
172 | CGCCCACC | 0.274 ± 0.055
